From PubChem
This is a sample that favours compounds with a hit; in the whole collection about 3% have one here.
IMPase inh – qHTS Assay for Identifying the Cell-Membrane Permeable IMPase Inhibitors. Inositol monophosphatase 1 (Rattus norvegicus), P97697. CHO-M1 cells, IP1 accumulation, HTRF TR-FRET ratio. inhibition (IP1 accumulation), % at 46.1 µM. 120,000 tested, under 10 active. AID 901, 2007; active = well fitted curve in the direction sought with a large enough effect in the signal ratio, not every such curve was filed as active; inconclusive = small, poorly fitted or top-dose-only effect, or a change in a side signal; inactive = no such curve, though single readings can be large or run the other way; the % refers to the signal ratio;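 note: cells stimulated with carbachol in lithium chloride buffer; plate controls were DMSO basal wells for no effect and reference inhibitor wells for full effect; higher means more IMPase inhibition seen as more IP1 and lower FRET ratio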
Target sequence (P97697 whole entry, looked up): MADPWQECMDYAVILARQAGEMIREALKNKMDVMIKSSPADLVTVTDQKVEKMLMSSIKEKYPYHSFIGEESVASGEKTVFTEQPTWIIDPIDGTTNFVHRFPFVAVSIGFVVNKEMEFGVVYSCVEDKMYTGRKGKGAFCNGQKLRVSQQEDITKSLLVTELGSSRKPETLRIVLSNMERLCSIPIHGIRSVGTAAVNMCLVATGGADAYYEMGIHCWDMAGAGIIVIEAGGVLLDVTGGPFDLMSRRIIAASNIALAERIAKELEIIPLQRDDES
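The IP-One HTRF competitive assay in carbachol-stimulated CHO-M1 cells quantifies cellular IP1. Compounds spanned up to 46 uM final, and activity is expressed as AC50 from concentration-response fits of the ratio and donor data.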
12-hLO inh – qHTS Assay for Inhibitors of 12-hLO (12-human lipoxygenase); Polyunsaturated fatty acid lipoxygenase ALOX12 (Homo sapiens), P18054; purified 12-hLO, xylenol orange hydroperoxide absorbance; hit rate 0.12% among 150,000; Potency, µM (highest dose often 57.1 µM), for inactives: at the highest dose activity change, negative = inhibition, usual class: inhibitors; AID 1452, 2008; note: potency is the fitted concentration of half-maximal effect; nearly all actives have a fitted effect of over 55% in size
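Purified human 12hLO (150 nM final) was preincubated with compounds for 15 min at room temperature in 25 mM Hepes pH 7.0, 0.01% Triton X-100, then reacted with 40 uM arachidonic acid for 30 min. Hydroperoxide was detected with ferrous iron/xylenol orange.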
PNC assembly inh – High Content Assay for Compounds that inhibit the Assembly of the Perinucleolar Compartment. PC3M PTB-GFP, PNC prevalence imaging, 16 h; active compounds read low. activity change (PNC), negative = inhibition, % at 10 µM. hit rate 3.1% among 140,000;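 active = readout at or below -70, meaning at least 70% loss of cells showing the perinucleolar compartment, a nuclear body marking cancer cells; inconclusive = readout between -30 and a set limit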;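 note: plate controls were DMSO wells for no effect and camptothecin positive control wells for full effect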
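Read-out is percentage of cells bearing a perinucleolar compartment, from automated 20x imaging of fixed, Hoechst-stained PC3M PTB-GFP cells. Cells were seeded 4 h, then exposed 16 h to compound (23 nl of library stock) in duplicate plates.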
ALOX15B inhib – qHTS Assay for Inhibitors of 15-hLO-2 (15-human lipoxygenase 2); Polyunsaturated fatty acid lipoxygenase ALOX15B (Homo sapiens), O15296; purified 15hLO-2, xylenol orange hydroperoxide absorbance; Potency, µM (series often up to 57.1 µM), without a hit: at the highest dose activity change, negative = inhibition, actives largely listed as inhibitors; hit rate 0.56% among 110,000; AID 881, 2007; note: potency is the fitted concentration of half-maximal effect; nearly all actives have a fitted effect of over 60% in size
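Screening format was qHTS against 50 nM purified 15hLO-2 in Hepes pH 7.5 with detergent. Activity follows hydroperoxide formation from 45 uM arachidonic acid, measured as 573:405 nm absorbance ratio of the ferric-xylenol orange complex.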
* hit, by the source's call; ? = inconclusive; . = no result shown; [ ] = dose if it differs, or a comment. Unless noted, calls come from the whole dose curve; as a rule, active = well fitted curve in the direction sought with a large enough effect; inconclusive = small, poorly fitted or top-dose-only effect, or another doubt; inactive = no such curve, though single readings can be large; an effect the other way counts as inactive or inconclusive. Unless noted, % is set by controls: 0 for no effect and ±100 for the full control effect.

SMILES | IMPase inh | 12-hLO inh | PNC assembly inh | ALOX15B inhib
CCOC(=O)c1oc2cccc(O)c2c1C | 3.7 | -3.1% | 33.5 | -3.8%
CC1CCc2sc(NC(=S)NC(=O)c3ccccc3)c(C#N)c2C1 (configuration not stated) | . | 1.0% | -80.2* | .
O=C(NN1C(=O)c2ccccc2NC1c1ccccn1)c1ccc(Br)cc1 (configuration not stated) | -0.3 | 1.6% | 11.6 | .
Cc1cccc2cc(CN(Cc3ccc(F)cc3)Cc3nnnn3C3CCCC3)c(=O)[nH]c12 | 0.2 | -2.3% | -17.7 | 21.5%
Cc1ccc(NS(=O)(=O)c2cccc(C(=O)N/N=C/c3ccc4c(c3)OCCO4)c2)c(C)c1 | . | 6.0% | -27.6 | .
CNCC(O)Cn1c(C(F)(F)F)nc2ccccc21 (configuration not stated) | -9.3 | 1.4% | -100.0* | .
Cc1ccc(S(=O)(=O)Nc2ccc(O)c(C(=O)O)c2)c(C)c1 | . | -9.7% | . | .
COc1ccc(N2CCN(C(=S)Nc3cccc(C)c3)CC2)cc1 | -6.9 | -2.0% | -4.8 | .
Cc1ccc(Cn2nnnc2CN2CCC(NC(=O)c3ccccc3F)CC2)cc1 | -2.4 | -6.8% | -17.0 | -3.0%
CCC(=O)N1N=C(c2c(-c3ccccc3)c3cc(Cl)ccc3[nH]c2=O)CC1c1ccco1 (configuration not stated) | -1.8 | -1.7% | -81.9* | .
CC(=O)Nc1cccc(OCC(=O)Nc2ccc(F)cc2)c1 | -4.6 | -1.6% | 25.2 | -3.3%
COC(=O)CN1C(=O)S/C(=C/c2ccc(N3CCCCC3)o2)C1=O | -3.4 | -7.3% | 8.3 | 12.6µM*
O=C(O)c1cc(S(=O)(=O)Nc2cccc(F)c2)ccc1Cl | . | -4.4% | . | .
COc1ccc(-c2csc3c2[N+]2=CCC=C2C3=O)cc1 | . | -7.2%[11.4 µM] | . | -1.8%[11.4 µM]
Cc1ccc(C(=O)NC(=S)Nc2cc(-c3nc4ccccc4s3)ccc2C)cc1 | -1.1 | 2.3% | -108.8* | -13.9%
Cc1nn(-c2ccccc2)c(N2CCCC2)c1/C=N/NC(=O)c1ccccc1O | . | -1.6% | -103.8* | .
COc1cc(NC(=O)c2cccs2)c(OC)cc1NC(=O)c1ccco1 | . | 0.6% | -113.8* | .
Cc1nn(-c2ccccc2)c(C)c1NC(=O)Cc1cccs1 | . | 0.0% | 39.4 | .
COc1ccc(S(=O)(=O)NC(CC(=O)N2CCc3ccccc32)c2ccco2)cc1 (configuration not stated) | -1.6 | -1.3% | -82.0* | -1.6%
c1cncc(-c2noc(-c3cccc4ccccc34)n2)c1 | 10.1 | -9.9% | -14.6 | 37.6%
CCN(CCCNC(=O)c1c(C)cc(=O)oc1C)c1ccccc1 | 4.9[1.84 µM] | 26.7% | ? | -13.2%[11.4 µM]
COc1ccc(-c2nc(CSCC(=O)NCc3ccc4c(c3)OCO4)c(C)o2)cc1OC | 11.5 | -4.1% | -92.0* | .
CCC1C(=O)CC(c2ccco2)NC1c1ccco1 (configuration not stated) | 8.8 | -3.4% | -100.0* | .
O=C(CCN1C(=O)CSC1=O)Nc1ccc(Br)cc1 | 3.1 | 2.7% | -100.0* | .
CC(=O)Nc1nc2c(c3c1c(=O)oc1ccccc13)CC(C)CC2 (configuration not stated) | 5.1 | -1.5% | -100.0* | .
SMILES | IMPase inh | 12-hLO inh | PNC assembly inh | ALOX15B inhib
NS(=O)(=O)c1ccc(CCNC(=O)c2cccnc2)cc1 | 5.4 | 0.2% | -100.0* | .
Cc1ccc(C(=O)OCc2cc3ccccc3[nH]c2=O)cc1 | -0.4 | -4.3% | -22.6 | -4.8%
Cc1cc(C(N)=O)c2cc(Br)ccc2n1 | -7.6 | 5.0% | -89.5* | 3.8%
COc1ccc(CN(C(=O)CO/N=C/c2ccccc2)c2ccccc2C(=O)O)cc1 | . | 5.0% | 14.7 | .
CCOC(=O)c1cnn2c(N)c(C#N)nnc12 | 0.7 | 5.1% | -116.6* | 8.8%
O[C@@H](c1cc(-c2ccccc2)nc2c1ccc1ccccc12)[C@@H]1CCCCN1 | . | -4.0%[11.4 µM] | . | 21.8%[11.4 µM]
COc1c2c(nc3occc13)C(CC=C(C)C)(OC)C(OC(C)=O)CC2 (configuration not stated) | 6.9 | 0.8% | -13.9 | .
CCOc1ccccc1C(=O)NC(C)c1ccc2c(c1)OCO2 (configuration not stated) | -10.9 | 0.7% | -102.7* | -3.6%
C=CCN1c2ccccc2[C@]23C[C@@H](C(=O)OC)N(S(=O)(=O)c4ccc(C)cc4)C2=NC(C(=O)OC)=C(C(=O)OC)[C@H]13 | . | -1.5%[11.4 µM] | . | .
Cn1c(NC(=O)/C=C/c2ccco2)cc(=O)n(C)c1=O | . | -8.1% | -121.5* | .
Cc1ccc(-c2cn3cccnc3n2)cc1NC(=O)c1c(-c2ccccc2Cl)noc1C | -6.3 | -2.2% | ? | -4.5%
CCOC(=O)c1ccc(-c2c(C(=O)OCC)oc3cc(O)c(CC)cc3c2=O)o1 | 10.1 | -8.2% | 1.6 | -3.5%
Oc1ccccc1C1=Nc2ncnn2C(c2ccc(F)cc2)C1 (configuration not stated) | 5.4 | -8.8% | 18.9 | -29.9%
COC(=O)c1ccc(C(NC(=O)OCc2ccccc2)/C(F)=C/[C@@H](C)C(=O)NCCc2c[nH]c3ccc(OC)cc23)cc1 (some centres not stated) | . | -0.5% | . | -1.3%
O=C(NCCCN1CCN(c2cccc(Cl)c2)CC1)C1CCC(=O)N1Cc1ccccc1Cl (configuration not stated) | 0.6 | -12.0% | 9.3 | 67.9%
CC(C)C[C@H](NC(=O)OC(C)(C)C)C(=O)N1CCC(C(=O)N[C@@H](Cc2ccccc2)C(=O)O)CC1 | -1.0 | -1.0% | 49.6 | 1.9%
CCOc1ccc(-n2c(Cc3cc(=O)[nH]c(=O)[nH]3)nnc2SCC(N)=O)cc1 | 1.1 | 8.9% | -83.5* | 5.6%
Cc1ccc(Cn2nnnc2CN2CCC(O)(c3ccccc3F)CC2)cc1 | 6.7 | -16.8% | -100.0* | .
CN1C(=O)CCC1(O)c1ccccc1 (configuration not stated) | -10.7 | 0.8% | ? | -18.7%
COc1ccc(CN(C(C)=O)c2cccc(C)c2C)cc1 | 10.2 | -7.3% | -107.1* | -0.4%
COc1c2c(nc3occc13)C(CC=C(C)C)(OC)C(O)CC2 (configuration not stated) | -6.7 | 4.3% | -100.1* | .
CCCCN(CCCNC(=O)c1c(C)cc(=O)oc1C)c1ccccc1 | 7.8 | -2.5% | -97.8* | -5.1%
COCCNC(=O)C(c1cccs1)N(C(=O)Cn1nnc2ccccc21)c1ccc(OC)cc1 (configuration not stated) | -0.2 | 3.1% | ? | .
Cc1cc(C)c(C)c(OCC(=O)NCC2CCCO2)c1 (configuration not stated) | -14.9 | 5.3% | -90.4* | -4.1%
CC(=O)Nc1sc2c(c1C(c1ccc(F)cc1)N1CCOCC1)CCCC2 (configuration not stated) | 2.7 | -16.4% | 2.9 | 2.4%
SMILES | IMPase inh | 12-hLO inh | PNC assembly inh | ALOX15B inhib
CC(C)OC(=O)COc1ccc(-c2ccccc2)cc1 | -0.2 | -4.8% | 11.9 | 11.2%
O=C(NC1CCCCCCC1)c1ccccc1-c1ccccc1 | . | 1.3% | -113.4* | .
COc1cc(S(=O)(=O)N2CCC(c3nc4ccccc4s3)CC2)ccc1S(=O)(=O)NC1CCCC1 | 3.4 | -5.3% | -100.0* | .
Cc1cc(=O)oc2cc(OCC(=O)N3c4ccccc4CC3C)ccc12 (configuration not stated) | 6.1 | -9.0% | -85.0* | -11.5%
COc1ccc(NC(=O)c2cc(-c3ccccc3)nc3c2c(C)nn3-c2ccccc2)c(OC)c1 | . | -1.9% | -89.4* | .
CCNCC(=O)N1c2ccccc2CCc2ccc(NC(C)=O)cc21 | -1.8 | 5.1% | -105.0* | .
COCCNC(=O)CSc1nc(-c2cc(OC)c(OC)c(OC)c2)[nH]c1-c1ccc(Cl)cc1 | -3.9 | . | . | .
CN(C)c1ccc(N=Cc2ccco2)cc1 | 70.6 | ? | -22.5 | 31.6µM*
